# Hits are enriched below; roughly 10% of the tested compounds scored in any of these assays.
# HP1b binding inh = blocks HP1-beta chromodomain binding to methylated histone tails | P83916 | AlphaScreen HP1-beta / biotin-H3K9me3 peptide binding | Potency, µM (top dose mostly 114 µM), without a hit: at the highest dose activity change, negative = inhibition, most hits filed as inhibitors | 390,000 tested, 0.56% active | AID 540317; also: nearly all actives have a fitted effect of over 70% in size
# Target sequence (P83916 whole entry, looked up): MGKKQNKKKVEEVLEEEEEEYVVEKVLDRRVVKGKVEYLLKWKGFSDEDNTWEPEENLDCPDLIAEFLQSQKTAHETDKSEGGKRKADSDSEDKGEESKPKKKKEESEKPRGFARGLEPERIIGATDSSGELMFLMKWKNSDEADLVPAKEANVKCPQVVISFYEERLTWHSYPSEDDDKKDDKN
#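 AlphaScreen: HP1-beta (50 nM) preformed 30 min with biotin-H3(1-18)K9me3 peptide (50 nM) in PBS pH 7.4, 0.01% Tween-20. Compound added for 30 min at RT, then streptavidin donor/nickel chelate acceptor beads (10 ug/mL) for 30 min.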
# GLS inh = glutaminase GLS (human) inhibition; 410,000 tested, 0.21% active; O94925; Potency, µM (highest dose often 45.5 µM), without a hit: at the highest dose activity change, negative = inhibition, most hits filed as inhibitors; GLS enzymatic activity, qHTS titration; also: % is scaled to controls: 0 for no effect and ±100 for the full control effect
#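 Enzyme dispensed in phosphate buffer (45 mM, pH 8.2, 0.02% Tween-20), compounds pinned in, then 1 mM L-glutamine solution and the glutamate oxidase–HRP–Amplex Red mix added; fluorescence read immediately and again after 30 min at room temperature.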
# G9a inh = G9a (human) methyltransferase inhibition | Q96KQ7 | G9a H3K9 monomethylation, AlphaScreen, 2 h | Potency, µM (top dose mostly 102 µM), for inactives: at the top dose activity, negative = inhibition, hits mostly inhibitors | 350,000 tested, 8.8% active; also: % is scaled to controls: 0 for no effect and ±100 for the full control effect; nearly all actives have a fitted effect of over 75% in size
# Target sequence (Q96KQ7 913-1193 limits assumed): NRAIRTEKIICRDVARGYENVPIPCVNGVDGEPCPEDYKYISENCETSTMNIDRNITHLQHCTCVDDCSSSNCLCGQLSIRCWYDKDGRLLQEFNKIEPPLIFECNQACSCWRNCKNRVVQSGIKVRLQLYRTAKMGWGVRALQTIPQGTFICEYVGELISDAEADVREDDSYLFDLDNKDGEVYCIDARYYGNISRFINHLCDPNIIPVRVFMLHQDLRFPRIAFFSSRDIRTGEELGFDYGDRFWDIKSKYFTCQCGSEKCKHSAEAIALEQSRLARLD
#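 Signal arises when biotinylated H3K9 peptide, once monomethylated, bridges streptavidin donor and antibody-captured acceptor beads. Enzyme at 20 nM was preincubated 15 min with test compounds; peptide 500 nM and SAM 20 uM then reacted for 2 h.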
# BAZ2B inh = inhibitors of human BAZ2B bromodomain | AlphaScreen BAZ2B-H3K14Ac peptide displacement | Potency, µM (doses to about 114 µM), inactives show at the top dose activity change, negative = inhibition, actives largely listed as inhibitors | 360,000 tested, 4.4% active; also: % is scaled to controls: 0 for no effect and ±100 for the full control effect; nearly all actives have a fitted effect of over 60% in size
#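 BAZ2B 50 nM plus b-H3(5-23)K14Ac 50 nM, PBS pH 7.4/0.01% Tween-20, 30 min RT; compound added (max 110 uM), 30 min RT; streptavidin donor/Ni-chelate acceptor beads 10 ug/mL final, 20 min dark; AlphaScreen read.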
# L3MBTL1 block = inhibitors of human L3MBTL1. Q9Y468. AlphaScreen L3MBTL1–H3K9me1 peptide binding. Potency, µM (titrated, usually from 57.1 µM), for the others: top-dose activity, negative = inhibition, most hits filed as inhibitors. 230,000 tested, 0.66% active. AID 485360; also: % is scaled to controls: 0 for no effect and ±100 for the full control effect; nearly all actives have a fitted effect of over 60% in size
#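 L3MBTL1 (50 nM) pre-complexed 30 min with biotinylated H3(1-15)K9me1 peptide (75 nM), then compounds added for 30 min at room temperature; AlphaScreen streptavidin donor/nickel chelate acceptor beads (10 ug/mL final) read after 30 min dark incubation.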
# JMJD2A Tudor inh = inhibitors of human JMJD2A Tudor domain | O75164 | AlphaScreen JMJD2A-Tudor / H3K4me3 peptide binding | AID 504339 | Potency, µM (series often up to 114 µM), for inactives: at the top dose activity change, negative = inhibition, most hits filed as inhibitors | 390,000 tested, 4.4% active; also: % is scaled to controls: 0 for no effect and ±100 for the full control effect; nearly all actives have a fitted effect of over 50% in size
# Numbers without * were called inactive; ? = inconclusive; · = not tested or not shown; [ ] = dose if it differs, or a comment. Calls follow the shape of the dose curve; as a rule, active = well fitted curve in the direction sought with a large enough effect; inconclusive = small, poorly fitted or top-dose-only effect, or another doubt; inactive = no such curve, though single readings can be large; an effect the other way counts as inactive or inconclusive. Potency is read from the fitted curve at half-maximal effect.
SMILES,HP1b binding inh,GLS inh,G9a inh,BAZ2B inh,L3MBTL1 block,JMJD2A Tudor inh
COc1ccc(CCNC(=O)c2ccc(Nc3nc4ccccc4n4nnnc34)cc2)cc1OC,9%,-1%,-2%[59 µM],4%,·,-11%
CC(=O)Nc1ccc(S(=O)(=O)N2CCN(CC3CC4C=CC3C4)CC2)cc1 (stereo not given),?,-13%,28µM*,35µM*,-23%,6.3µM*
CCOc1ccccc1CNC(=O)c1ccc(NC(=O)C2=CSCCO2)cc1,11%[57 µM],1%,15%,-8%,·,-9%
O=C(Nc1ccc2oc(-c3cccnc3)nc2c1)c1ccc(-c2ccccc2)o1,-20%,-12%,11µM*,?,·,?
O=c1cc(-c2ccccc2Cl)oc2c(NS(=O)(=O)c3cc(Cl)cc(Cl)c3O)ccc(O)c12,-32%,-1%,50µM*,50µM*,-23%,56µM*
COC(=O)c1sc2nc3c(cc2c1N)COC(C)(C)C3,42%,2%,50µM*,-3%,·,14%
CC(C)(C)C(=O)Nc1cccc(C(=O)OCc2cc(=O)n3nc(C4CC4)sc3n2)c1,24%,5%,?,-18%,·,-8%
Cn1c(N)c(C(=O)COC(=O)c2ccccn2)c(=O)n(C)c1=O,2%,0%,20µM*,79µM*,-2%,79µM*
Cc1c([N+](=O)[O-])cnc(Sc2ccccc2)c1[N+](=O)[O-],?,-1%,·,·,·,40µM*
Cc1nc2nc(C)c(NS(=O)(=O)c3ccc4c(c3)CCCC4)c(=O)n2[nH]1,-16%,32%,71µM*,-6%,·,4%
CC(=O)c1c(C)oc2c1cc(NS(=O)(=O)c1ccc(Br)cc1)c1ccccc12,59%,-1%,-1%[59 µM],-13%,·,-9%
C/C=C\C=C/C(=O)Nc1cccc(C2=NOC3(C2)C[C@@H](C(N)=O)N(C(=O)C2(C)CC2)C3)c1 (stereo not given in full),-33%,-4%,?,-5%,·,?
Cc1cc(NC(=O)CN2C(=O)/C(=C/c3ccc(C(C)C)cc3)SC2=S)no1,·,6%,·,·,·,·
O=C(c1ccc([N+](=O)[O-])cc1)N1CCSC1c1ccccc1 (stereo not given),-2%,-6%,-2%[59 µM],-6%,-3%,-17%
CC(NC(=O)CCn1c(=S)[nH]c2ccsc2c1=O)c1ccccc1 (stereo not given),20%,-3%,28µM*,3%,·,-25%
CCS(=O)(=O)CCSc1nc2ccccc2s1,36%,8%,?,13%,3%,-7%
COc1cccc(C2=CC(=O)CC(c3ccco3)C2)c1 (stereo not given),-3%,3%,·,·,·,-35%
COCCN(C(=O)CSc1nnc(-c2cccs2)n1N)c1c(N)n(Cc2ccccc2)c(=O)[nH]c1=O,50%,1%,56µM*,-4%,·,-6%
CC(C)n1c(-c2ccccc2F)n[nH]c1=S,16%,-1%,·,-6%,13%,4µM*
Cc1c(C(=O)Nc2cccc(F)c2)oc2c1-c1nn(Cc3c(F)cccc3Cl)cc1CC2,65%,-6%,18%[59 µM],33%,·,-18%
COc1ccccc1C1CCN(c2ccc(CO)cc2[N+](=O)[O-])CC1,?,-3%,35µM*,?,-20%,56µM*
C/C(=N\Nc1ccc(F)cc1F)c1ccccc1O,42%,?,14µM*,-7%,10%,-2%
COc1ccccc1CN1CCNC(=O)C1CC(=O)NCCCn1cccn1 (stereo not given),17%,0%,-2%,-22%,-4%,2%
O=S(=O)(c1cccs1)N1CCN(c2ccc(O)cc2)CC1,-15%,?,35µM*,-29%,-28%,-24%
Cc1ccc(Cc2cnc(NC(=O)c3ccc4c(c3)CC(c3ccccc3)OC4=O)s2)cc1 (stereo not given),66%,-5%,36%[59 µM],31%,·,-6%
SMILES,HP1b binding inh,GLS inh,G9a inh,BAZ2B inh,L3MBTL1 block,JMJD2A Tudor inh
Fc1ccc(CNCc2ccccc2Cl)cc1,?,3%,2.8µM*,·,12%,20µM*
CC(NC(=O)c1ccc2c(c1)CCN2S(=O)(=O)c1ccccc1)c1ccccc1 (stereo not given),28%,10%,2%[59 µM],5%,·,-3%
COc1cc(CN2CCCCCC2)cc(OC)c1OC,?,2%,32µM*,?,9%,5µM*
CCc1ccc(NCc2cccn2-c2nnc(N3CCCCCC3)s2)cc1,-8%,-12%,-21%[59 µM],-14%,·,?
Cc1ccc(S(=O)(=O)/N=C2/NC(=O)/C(=C/c3ccccn3)S2)cc1,18%,7%,56µM*,-10%,1%,-6%
Cc1ccccc1NC(=S)N/N=C/c1ccc(O)cc1O,?,-19%,3%[12.7 µM],8.9µM*,32µM*,56µM*
CC1CCc2c(C(=O)NCC3CCCO3)csc2C1 (stereo not given),32%,-4%,89µM*,4%,65%,-12%
CN1CC(C(=O)O)Cc2c1ccc1ccccc21 (stereo not given),24%,20%,20µM*,-33%,-15%,-17%
O=C(NCc1ccccc1)c1ccc(C(=O)NCc2ccccc2)cc1,22%,3%,·,·,·,-17%
CCOC(=O)C(=O)Nc1sc(C(=O)N(CC)CC)c(C)c1C#N,57%,1%,50µM*,-20%,1%,-23%
COc1cc(/C=N\Nc2nc(-c3ccc(C)cc3)c(NC(C)=O)s2)ccc1O,28µM*,-17%,-120%[59 µM],40µM*,-12%,-27%[11.4 µM]
O=NC1=C(c2c(O)[nH]c3ccccc23)CCCC1,12%,?,?,-6%,·,-15%
Cc1ccc(CSc2nc3cccnc3n2Cc2nc(-c3ccccc3F)oc2C)cc1,28%,3%,?,-10%,·,-31%
CCc1cccc(NC(=O)CCS(=O)(=O)c2ccc(Br)cc2)c1,8.9µM*,-14%,28µM*,32µM*,·,11µM*
CCN(CC)CCOc1ccc(/C(=C(\Cl)c2ccccc2)c2ccccc2)cc1,?,13%,·,?,-4%,32µM*
CCOC(=O)c1cnc2ccc(OC)cc2c1Nc1ccc(N2CCN(C)CC2)cc1,-32%[57 µM],13µM*,35µM*,35µM*,·,32µM*
O=C(O)CN1C(=O)/C(=C\c2cc([N+](=O)[O-])ccc2OCc2ccccc2Cl)SC1=S,?,?,35µM*,50µM*,·,50µM*
O=S(=O)(Nc1ccc2c(c1)OCO2)c1ccccc1,6%,38%,14µM*,-3%,·,-14%
